In PubChem BioAssay (NCI) one finds growth data, which are given here for 13 compounds.

Some test systems named below: NCI-H23 lung; NCI-H226 lung; NCI-H322M lung; HOP-62 NSCLC; NCI-H460 lung; HOP-92 NSCLC; NCI-H522 lung; A549/ATCC NSCLC; 786-0 renal; COLO 205 colon.
Common to all, as to test: NCI-60 one-dose screen, 48 h (100 = growth as untreated, 0 = no growth, -100 = all killed)
Common to all, as to settings: 10 µM unless noted

Molecules are shown by their SMILES. This is part of a sample that, as a whole, favours compounds with a hit. Of some 83,000 tested, about 20% had one in any assay.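 48-hour exposure, single concentration, 96-well plates; percent growth endpoint where 0 means no net growth. Active: below 10.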 Unmarked numbers belong to inactive results. Activity calls are given as the source filed them.

Take `COc1cc(-c2nc(SCC(C)C)nc(Nc3cccc4ccccc34)c2C#N)cc(OC)c1OC`: the growth with NCI-H23 lung was 102%; in the experiment with NCI-H226 lung, 82.5%; in the experiment on NCI-H322M lung it was 101%; with HOP-62 NSCLC, 87.2%; in the experiment on NCI-H460 lung, 82.3%; in the experiment with HOP-92 NSCLC, 92.9%. The growth is 89.2% in the experiment with NCI-H522 lung, 88.4% in the experiment on A549/ATCC NSCLC, 103% in the experiment with 786-0 renal and 95.3% with COLO 205 colon.

As for `Cc1ccc(Sc2oc(-c3ccc(C)cc3)nc2[P+](c2ccccc2)(c2ccccc2)c2ccccc2)cc1`, the growth in the experiment on NCI-H23 lung is -17.2% (active); in the experiment on NCI-H226 lung it was 15.7%; in the experiment on NCI-H322M lung, 10.3%; in the experiment with HOP-62 NSCLC, 9.94% (active); in the experiment with NCI-H460 lung, -39.6% (active); in the experiment with HOP-92 NSCLC, -9.3% (active). Further, the growth in the experiment on NCI-H522 lung is -38.5% (active); in the experiment with A549/ATCC NSCLC, 7.74% (active); in the experiment on 786-0 renal, 3.99% (active); in the experiment with COLO 205 colon, -41.5% (active).

`CCN(c1ccc(Cl)cc1)c1nc(-c2ccc([N+](=O)[O-])cc2)cs1`: the growth in the experiment with NCI-H23 lung was 92%; in the experiment on NCI-H226 lung, 91.9%; with NCI-H322M lung it was 86.7%; with HOP-62 NSCLC, 99.6%; in the experiment on NCI-H460 lung, 99.6%; in the experiment on HOP-92 NSCLC, 83.6%. The growth in the experiment with NCI-H522 lung was 82.8%; in the experiment with A549/ATCC NSCLC, 97.6%; with 786-0 renal it was 89%; with COLO 205 colon, 113%.

As to `C=CCc1c2c(c(OC)c3ccoc13)C(=O)/C(=C/c1ccccc1OC)O2`, the growth was 19.7% with NCI-H23 lung; 72.8% with NCI-H226 lung; 65.9% in the experiment with NCI-H322M lung; 80% in the experiment with HOP-62 NSCLC; 31.3% with NCI-H460 lung; 58.8% with HOP-92 NSCLC. Moreover, the growth in the experiment with NCI-H522 lung was 48.5%; in the experiment with A549/ATCC NSCLC, 60.2%; with 786-0 renal, 94.1%; in the experiment with COLO 205 colon, 104%.

In the case of `Cc1cc2c([nH]1)CSc1cc(S(=O)(=O)c3ccccc3)c(=O)[nH]c1-2`, the growth with NCI-H23 lung is 11.4% [100 µM]; with NCI-H226 lung, 32.6% [100 µM]; with NCI-H322M lung, 47.1% [100 µM]; with HOP-62 NSCLC, 33% [100 µM]; in the experiment on NCI-H460 lung, 4.49% [100 µM] (active); in the experiment on HOP-92 NSCLC, 16.3% [100 µM]. The growth in the experiment with NCI-H522 lung is 23.3% [100 µM]; in the experiment on A549/ATCC NSCLC, 52.2% [100 µM]; in the experiment on 786-0 renal, 21.5% [100 µM]; with COLO 205 colon, -40.5% [100 µM] (active).

With `C=C(C)[C@@H]1CC[C@]2(C(=O)N3CCN(C)CC3)CC[C@]3(C)[C@H](CC[C@@H]4[C@@]5(C)CC(=C/c6ccncc6)/C(=N/O)C(C)(C)[C@@H]5CC[C@]43C)[C@@H]12`, the growth in the experiment with NCI-H23 lung is 78.1%; in the experiment on NCI-H226 lung, 88.4%; in the experiment with NCI-H322M lung, 75.1%; in the experiment with HOP-62 NSCLC, 96.8%; in the experiment with NCI-H460 lung, 69.5%; in the experiment with HOP-92 NSCLC, 56.7%. Moreover, the growth with NCI-H522 lung is 69%; with A549/ATCC NSCLC it was 73.9%; in the experiment on 786-0 renal it was 74.6%; in the experiment on COLO 205 colon, 80.8%.

In the case of `CC(=O)N1N=C(c2ccc(Nc3nc(Nc4ccc(Cl)cc4)nc(Nc4ccc(Cl)cc4)n3)cc2)CC1c1ccco1` (stereo not given), the growth is 85.4% in the experiment on NCI-H23 lung; 100% in the experiment with NCI-H226 lung; 103% in the experiment on NCI-H322M lung; 91.9% with HOP-62 NSCLC; 96.9% in the experiment on NCI-H460 lung; 99.9% in the experiment on HOP-92 NSCLC. Further, the growth in the experiment on NCI-H522 lung is 68.4%; with A549/ATCC NSCLC, 72.1%; in the experiment on 786-0 renal, 86.7%; with COLO 205 colon, 109%.

For `CCN1CCN(Cc2cn(CC(=O)Nc3ccc4c(ccn4Cc4ccccc4)c3)nn2)CC1`, the growth with NCI-H23 lung is 104%; in the experiment on NCI-H226 lung, 91.8%; in the experiment on NCI-H322M lung it was 98.8%; in the experiment on HOP-62 NSCLC it was 96%; in the experiment with NCI-H460 lung it was 114%; with HOP-92 NSCLC, 87.6%. Further, the growth in the experiment on NCI-H522 lung was 99.9%; in the experiment on A549/ATCC NSCLC, 102%; in the experiment on 786-0 renal, 97.8%; in the experiment with COLO 205 colon it was 99.4%.

Consider `C=C1C(=O)O[C@H]2[C@H]1CC/C(COC(=O)CCSCCC(=O)OC/C1=C/CC[C@@]3(C)O[C@H]3[C@H]3OC(=O)C(=C)[C@@H]3CC1)=C\CC[C@@]1(C)O[C@@H]21`, for which the growth is 9.21% (active) in the experiment on NCI-H23 lung; -39.5% (active) with NCI-H226 lung; 80.5% in the experiment on NCI-H322M lung; 86.9% in the experiment with HOP-62 NSCLC; 9.87% (active) in the experiment with NCI-H460 lung; -50.2% (active) in the experiment with HOP-92 NSCLC. Further, the growth with NCI-H522 lung is -75.8% (active); in the experiment with A549/ATCC NSCLC, 71.1%; in the experiment on 786-0 renal it was -21.9% (active); with COLO 205 colon, -72.3% (active).

For the compound `COc1ccc2[nH]cc(C(c3cc(F)cc(F)c3)c3c[nH]c4ccc(OC)cc34)c2c1`, the growth was 67.2% with NCI-H23 lung; 97.4% in the experiment on NCI-H226 lung; 70.3% in the experiment on NCI-H322M lung; 93.4% with HOP-62 NSCLC; 64.4% in the experiment with NCI-H460 lung; 54.3% in the experiment on HOP-92 NSCLC. The growth with NCI-H522 lung is 69.3%; with A549/ATCC NSCLC, 69.4%; in the experiment with 786-0 renal, 92.4%; with COLO 205 colon, 78.1%.

Regarding `COc1ccc(C(=O)Nc2ncc(Cc3cccc(Cl)c3)s2)cc1OC`, the growth with NCI-H23 lung is 46.8%; in the experiment with NCI-H226 lung, 42.2%; in the experiment on NCI-H322M lung, 39.6%; with HOP-62 NSCLC it was 4.67% (active); in the experiment with NCI-H460 lung, 13.7%; in the experiment on HOP-92 NSCLC it was 54.6%. The growth was -11% (active) in the experiment with NCI-H522 lung, 34% in the experiment on A549/ATCC NSCLC, 26.9% with 786-0 renal and 1.48% (active) in the experiment with COLO 205 colon.

On to `O=C(O)c1ccc(-n2cc(/C=N/Nc3ccc(F)cc3)c(-c3cc4ccccc4oc3=O)n2)cc1`, for which the growth with NCI-H23 lung is 90.8%; in the experiment on NCI-H226 lung it was 101%; with NCI-H322M lung, 85.4%; in the experiment with HOP-62 NSCLC it was 84.3%; with NCI-H460 lung, 96.5%; in the experiment with HOP-92 NSCLC it was 81.5%. The growth with NCI-H522 lung is 50.9%; in the experiment on A549/ATCC NSCLC, 92.9%; in the experiment with 786-0 renal, 74.6%; with COLO 205 colon it was 110%.

For `COc1cc2c(c(OC)c1OC)CCC(c1cccc(C(=O)Nc3cccc(Br)c3)c1)O2` (stereo not given), the growth in the experiment on NCI-H23 lung is 77.5%; with NCI-H226 lung, 69.9%; with NCI-H322M lung it was 50.9%; with HOP-62 NSCLC, 96.8%; in the experiment with NCI-H460 lung, 70.5%; in the experiment with HOP-92 NSCLC, 6.24% (active). For the same compound, the growth in the experiment with NCI-H522 lung is 48.8%; in the experiment on A549/ATCC NSCLC, 64.5%; with 786-0 renal, 81%; in the experiment on COLO 205 colon, 88.3%.
